Most compounds without a hit are left out; they make up all but 21% or so of the library.
Pf growth 96h: Primary qHTS for delayed death inhibitors of the malarial parasite plastid, 96 hour incubation. P. falciparum luciferase reporter growth, 96 h. Potency, µM (highest dose often 28.7 µM), usual class: inhibitors. actives 6.9% (n = 320,000). AID 504834, 2011
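Two parasite generations (96 h, 37 C, 5% CO2) of compound exposure in infected erythrocytes (0.05% parasitemia, 2% hematocrit). Luciferase-reporter P. falciparum; decreased luminescence indicates inhibited growth, aimed at apicoplast-acting delayed death.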
NS1 inh: qHTS Assay for Inhibitors of Influenza NS1 Protein Function; actives 0.4% (n = 270,000); AID 2326, 2010; Potency, µM (titrated, usually from 46.1 µM); calls by dose curve; also: actives are rising curves; nearly all actives have a fitted effect of over 50% in size
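Growth recovery, yeast-based: influenza A NS1 expressed in S. cerevisiae causes slow growth, and suppressors are detected by OD600. The parent strain without NS1 is used as positive control.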
Cycloheximide cs: Cycloheximide Counterscreen for Small Molecule Inhibitors of Shiga Toxin; cell reporter, cycloheximide protein synthesis inhibition counterscreen; max response, %; actives 12% (n = 300,000); AID 2314, 2010; in the data active = max response mostly above about 13%, no sharp cut-off; inactive = mostly below about 14%; also: read at 38.3 µM for the half of the compounds with a filed dose
Pf growth 48h: Primary qHTS for delayed death inhibitors of the malarial parasite plastid, 48 hour incubation | P. falciparum luciferase growth in erythrocytes, 48 h | Potency, µM (highest dose often 28.7 µM), usual class: inhibitors | actives 5.9% (n = 310,000) | AID 504832, 2011
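Firefly luciferase activity from engineered P. falciparum reports growth; inhibitors lower the luminescent signal. Cultures contained 2% hematocrit erythrocytes at 0.1% final parasitemia.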
SARS PLpro yeast: qHTS of Yeast-based Assay for SARS-CoV PLP. S. cerevisiae expressing SARS-CoV PLpro, growth rescue. Potency, µM (doses to about 32.9 µM), actives largely listed as activators. actives 0.19% (n = 330,000); calls by dose curve; also: nearly all actives have a fitted effect of over 55% in size
Shiga toxin inh: A qHTS for Small Molecule Inhibitors of Shiga Toxin; actives 9.2% (n = 290,000); Vero cells, Shiga toxin protein synthesis inhibition reporter; inhibition, % at 38.7 µM; in the data active = inhibition mostly above about 28%, no sharp cut-off; inactive = mostly below about 43%
A number is an active result; – = inactive; ? = inconclusive; · = not tested or not shown. Unless noted, calls follow the shape of the dose curve; as a rule, active = well fitted inhibition curve with a large enough effect; inconclusive = small, poorly fitted or top-dose-only effect, or another doubt; inactive = no such curve, though single readings can be large or run the other way.

SMILES | Pf growth 96h | NS1 inh | Cycloheximide cs | Pf growth 48h | SARS PLpro yeast | Shiga toxin inh
COc1ccc2nc3sc(C(=O)NCc4cccs4)c(N)c3cc2c1 | – | ? | 51 | – | – | 83
CC(C)(O)/C=C/C[C@](C)(O)C1CC[C@]2(C)C1[C@H](O[C@H]1O[C@@H](CO)[C@H](O)[C@@H](O)[C@@H]1O)CC1[C@@]3(C)CC[C@H](O)C(C)(C)C3[C@@H](O)C[C@]12C (some centres undefined) | · | · | · | · | – | ·
O=C(CNCCc1ccccc1)N1CCc2ccccc2C1 | – | · | – | – | – | –
COc1ccc(OC)c(NC(=O)c2cccc(NC(=O)c3ccccc3)c2)c1 | – | – | – | – | – | –
CN(CC(=O)NCCc1ccc(S(N)(=O)=O)cc1)CC(=O)Nc1ccccc1C(F)(F)F | · | · | · | · | – | ·
CCn1cnc2cc(NC(=O)c3cccs3)ccc21 | – | – | 27.8 | – | – | 66.7
COc1ccc(C2C(C#N)=C(N)N3C(=C2C#N)Sc2ccccc23)cc1 (centres undefined) | – | – | 20.2 | – | – | –
CC(C)CCNC(=O)c1nnc(Cc2ccc(Cl)cc2)o1 | 8.3µM | – | – | · | – | –
COCCn1c(COC)nc2ccccc21 | – | – | – | – | – | –
Cc1nc(C)c(C(=O)N2CCCC(CCC(=O)NCc3ccc(F)c(F)c3)C2)s1 (centres undefined) | 9.3µM | – | – | – | – | –
COC(=O)c1ccccc1NC(=O)c1cc(C2CC2)on1 | – | – | – | – | – | –
COc1ccc(NC(=O)CSc2ccc3ccccc3c2)cc1S(=O)(=O)N1CCCCC1 | – | ? | – | – | – | –
O=C(Nc1nncs1)C1CC(=O)N(C2CCCC2)C1 (centres undefined) | – | – | – | – | – | –
CCC1CCCCN1C(=O)CCC(=O)Nc1nnc(C(F)(F)F)s1 (centres undefined) | ? | – | – | – | – | –
O=C(c1ccc2c(c1)OCO2)N1CCN(c2ccc(F)cc2)CC1 | – | – | 18 | – | – | –
O=C(Nc1cccc(S(=O)(=O)Nc2ccccc2F)c1)c1ccc2ccccc2n1 | – | · | – | – | – | –
CC(C)(C)C1CCC(CN2C(Nc3ccccc3)=NC[C@@H]2Cc2ccccc2)CC1 (some centres undefined) | · | · | · | · | – | ·
CCN1C(=NCCOC)N[C@@H](c2cccc(C(F)(F)F)c2)C(C(=O)OC)=C1C | 2.1µM | – | – | – | – | –
N/C(Cc1nc(-c2ccc(Br)cc2)cs1)=N\O | ? | · | 26.3 | – | – | 77.7
Cc1cc(C(=O)N/N=C/c2ccc(Cl)c([N+](=O)[O-])c2)c(C)n1-c1ccc(F)cc1 | 13µM | – | – | 13µM | – | 35
CCOC(=O)N1CCN(C(=O)c2ccc(Cl)c(NC(=O)c3cccs3)c2)CC1 | ? | · | · | 10.4µM | – | ·
Cc1cc2nc(-c3cccnc3SCC(=O)NC(C)C)[nH]c2cc1C | – | · | 79.5 | – | – | 65.7
COC(=O)C1=CNC=C(C(=O)OC)C1c1ccc(Cl)cc1 | – | – | – | 9.28µM | – | –
O=C(COC(=O)C1CC2C=CC1C2)NCc1ccccc1Cl (centres undefined) | – | – | – | – | – | –
CCOCC(=O)Nc1nc2ccc(OCC)cc2s1 | – | – | 52.3 | – | – | 111.9

Compound activity from PubChem.
